# KCNQ2 block: inhibitors of rat KCNQ2 potassium channel; CHO-K1 KCNQ2, FluxOR thallium flux, 20 min; active compounds read low; B-score at 10 µM; 310,000 compounds, 1.1% hits;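 active means fluorescence ratio B-score at most minus 3 library SDs, with starting brightness B-score within 2 library SDs, cut at about -5.5 in these data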
# KCNQ2 enhance: enhances the rat KCNQ2 potassium channel; 310,000 compounds, 0.54% hits; O88943; AID 2239; CHO-K1 KCNQ2, FluxOR thallium flux fluorescence; active compounds read high; B-score at 10 µM;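 active means fluorescence ratio B-score at least 3 SD of library B-scores, with initial fluorescence B-score within 3 of them, cut at about 5.3 in these data; same plate scores as AID 2156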;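 further: B-score of peak minus minimum over baseline fluorescence ratio after K+ and Tl+ stimulus; positive B-score means potentiation of KCNQ2 with more thallium influx and brighter signal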
# KCNQ2 block conf: rat KCNQ2 channel inhibition, confirmatory screen | KCNQ2-expressing cells, thallium flux; active compounds read low | activity change, negative = inhibition, % at 10 µM | shares compounds with KCNQ2 block | 1,000 compounds, 57% hits;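 further: 0% = vehicle wells and values are ratio percent relative to vehicle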
# KCNQ1 spec: selectivity of KCNQ2 inhibitors against human KCNQ1; shares compounds with KCNQ2 block; KCNQ1-expressing cells, FluxOR thallium flux fluorescence; active compounds read low; activity change, negative = inhibition, % at 10 µM; 1,000 compounds, 15% hits; AID 493026;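 active means activity change at least 3 SD of negative controls below their mean in both duplicate wells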;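 further: CHO cells stably transfected with KCNQ1 and depolarized by potassium stimulus; peak minus minimum fluorescence over baseline after thallium addition; 0% = vehicle negative control and -100% = blank without thallium stimulus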
# Target sequence (P51787 whole entry, looked up): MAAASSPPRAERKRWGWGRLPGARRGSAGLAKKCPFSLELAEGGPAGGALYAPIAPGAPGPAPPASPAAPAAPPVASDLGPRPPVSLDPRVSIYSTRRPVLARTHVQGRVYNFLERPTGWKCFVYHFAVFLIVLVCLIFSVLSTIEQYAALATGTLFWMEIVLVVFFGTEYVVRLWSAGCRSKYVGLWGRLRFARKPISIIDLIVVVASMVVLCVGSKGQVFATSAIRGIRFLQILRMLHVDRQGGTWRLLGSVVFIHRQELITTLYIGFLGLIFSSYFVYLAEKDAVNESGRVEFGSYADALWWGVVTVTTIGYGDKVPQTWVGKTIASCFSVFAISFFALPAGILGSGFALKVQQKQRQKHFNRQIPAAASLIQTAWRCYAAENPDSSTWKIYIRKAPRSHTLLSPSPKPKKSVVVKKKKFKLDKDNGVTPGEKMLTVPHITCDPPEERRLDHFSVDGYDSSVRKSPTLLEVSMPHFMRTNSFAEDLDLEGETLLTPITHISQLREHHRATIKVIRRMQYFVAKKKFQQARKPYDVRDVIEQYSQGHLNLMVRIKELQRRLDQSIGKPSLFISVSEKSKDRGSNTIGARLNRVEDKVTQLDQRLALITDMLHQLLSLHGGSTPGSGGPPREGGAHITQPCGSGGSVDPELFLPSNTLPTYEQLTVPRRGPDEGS
# CHO Tl ctr: counter-screen for KCNQ2 inhibitors: effect in parental CHO cells. shares compounds with KCNQ2 block. thallium flux counter-screen; active compounds read low. activity change, % at 10 µM. 1,000 compounds, 14% hits;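 further: 0% = vehicle negative controls with stimulus buffer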
# KCNQ2 inh confirm: blocks rat KCNQ2 current in automated patch clamp | shares compounds with KCNQ2 block | KCNQ2-expressing cells | calls only at 10 µM | 550 compounds, 49% hits
# Kir21 confirm: confirmation of mouse Kir2.1 potassium channel inhibitors; shares compounds with KCNQ2 enhance; Kir2.1-expressing cells, FluxOR thallium flux fluorescence; active compounds read low; Tl flux remaining, % of negative control (active compounds read low), % at 10 µM; 2,300 compounds, 41% hits; AID 2032;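 active means Primary-screen hit whose thallium flux fell at least 3 control SD below untreated wells in both duplicates, with normal baseline fluorescence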;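 further: 0% = blank wells without stimulus and 100% = stimulated no-compound controls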
# HEK293 ctr: alters thallium flux in parental HEK293 cells, Kir2.1 counter-screen. shares compounds with KCNQ2 enhance. FluxOR thallium flux fluorescence; 0% = unstimulated blank wells. FluxOR signal as % of negative control (100 = no effect), % at 10 µM. 2,300 compounds, 19% hits. AID 2105;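 active means dye signal at least 3 control SD above or below untreated wells in both duplicates, raw fluorescence within 3, either direction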;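 further: percent is based on the flux ratio of peak minus minimum fluorescence over baseline F0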
# Active calls of the source: *; i = inactive; . = no result shown; + = active, no number. Only some compounds are listed: those with a hit (about 1.6% of all), similar ones and a draw of the others. Unless noted, how the calls were made is not given here.
SMILES,KCNQ2 block,KCNQ2 enhance,Kir21 confirm,HEK293 ctr,others
COc1cccc(CNCCc2ccccc2)c1OC,i,1.7,.,.,
Cc1ccc(-c2cc(-c3ccc(C)cc3)[n+](-c3ccc(C(=O)O)cc3)c(-c3ccc(C)cc3)c2)cc1,i,0.83,.,.,
COc1ccc(NC(c2ccccc2)P(=O)(Oc2ccccc2)Oc2ccccc2)cc1 (stereo not given),-7*,-7,.,.,KCNQ2 block conf=-31%*;KCNQ1 spec=i;CHO Tl ctr=i;KCNQ2 inh confirm=+
CCCCn1c(O)c(C(C)=Nc2ccc3c(c2)CCC3)c(=O)[nH]c1=O,i,.,.,.,
COc1ccc(-[n+]2c(-c3ccccc3)cc(-c3ccc(C)cc3)cc2-c2ccccc2)cc1,-10*,-10,14%*,i,KCNQ2 block conf=-26%*;KCNQ1 spec=i;CHO Tl ctr=i;KCNQ2 inh confirm=+
Cc1nc2ccccc2c(=O)n1-c1ccc(Br)cn1,i,.,.,.,
Cc1ccc(OCCOc2cccc(C=C3C(=O)NC(=O)NC3=O)c2)cc1,i,1.1,.,.,
CCc1ccc(NC(=O)CCNC(=O)N2C[C@H]3C[C@@H](C2)c2cccc(=O)n2C3)cc1,i,0.01,.,.,
CC(C)OC1CCCC(O)C1CC(=O)O (stereo not given),i,0.55,.,.,
CCOc1c(Cl)cc(CNC(C)C(O)c2ccccc2)cc1OC (stereo not given),i,.,.,.,
O=C1CNC(c2ccccc2Cl)c2cc(Br)ccc2N1 (stereo not given),i,0.04,.,.,
CCCCCCCSc1cc(OC)c(CCN(C)C)cc1OC,-7.7*,-7.7,19%*,i,KCNQ2 block conf=-34%*;KCNQ1 spec=-38%*;CHO Tl ctr=-28%*;KCNQ2 inh confirm=i
Cc1c2cnn(CC(=O)N3CCC4(CC3)OCCO4)c(=O)c2c(C)n1Cc1cccc(Cl)c1,i,0.68,.,.,
CC1(C)C(C(=O)N2CCN(C(=O)c3ccccc3)CC2)C1(C)C,i,.,.,.,
C#C[C@@]1(O)CCC2C3CCC4=C/C(=N/OCC(=O)NC(C(=O)NC(CC(C)C)C(=O)O)C(C)C)CC[C@]4(C)C3CC[C@@]21C (stereo not given in full),i,.,.,.,
COc1cccc(C(=O)C2CCCN(Cc3ccc(F)cc3)C2)c1 (stereo not given),i,1.5,.,.,
COc1cccc(CC(=O)N(C)C2CCCN(Cc3ccccc3F)C2)c1 (stereo not given),i,0.18,.,.,
C[n+]1c(-c2ccccc2)cc(-c2ccc(O)cc2)cc1-c1ccccc1,i,0.44,.,.,
CNc1cc(Cl)c2nonc2c1[N+](=O)[O-],-9.5*,-9.5,i,54%*,
Cc1[nH]c2ccccc2c1C(=O)C(=O)N1CC2CC(C1)c1cccc(=O)n1C2 (stereo not given),i,0.25,.,.,
CCc1cc(=O)oc2c(C)c(OCC(=O)N3C[C@H]4C[C@@H](C3)c3cccc(=O)n3C4)ccc12,i,0.16,.,.,
CCOC(=O)c1ccc(-[n+]2c(-c3ccccc3)cc(-c3ccccc3)cc2-c2ccccc2)cc1,-8.5*,-8.5,39%*,i,
Cc1cc(=O)n(-c2ccccc2)n1-c1ccccc1,i,2.2,.,.,
Oc1ccccc1-[n+]1c(-c2ccccc2)cc(-c2ccccc2)cc1-c1ccccc1,-7.6*,-7.6,44%*,i,KCNQ2 block conf=-16%*;KCNQ1 spec=i;CHO Tl ctr=i;KCNQ2 inh confirm=i
CN(C)CCOC(=O)c1cn(Cc2ccccc2)c2ccccc12,i,.,52%*,i,
SMILES,KCNQ2 block,KCNQ2 enhance,Kir21 confirm,HEK293 ctr,others
Clc1ccc(CNCCc2ccc3c(c2)OCO3)cc1,i,.,28%*,i,
Cc1c2cnn(CC(=O)N3CCC4(CC3)OCCO4)c(=O)c2c(C)n1Cc1ccccc1Cl,i,.,.,.,
COc1ccc(-[n+]2c(-c3ccccc3)cc(-c3ccccc3)cc2-c2ccccc2)cc1,-8.4*,-8.4,26%*,i,
Fc1ccc(C[n+]2c(-c3ccccc3)cc(-c3ccccc3)cc2-c2ccccc2)cc1,-6.3*,-6.3,24%*,i,
CCOC(C[n+]1c(-c2ccccc2)cc(C)cc1-c1ccccc1)OCC,i,0.69,.,.,
O=C(Nc1ccc(Cl)cc1)O/N=C(\c1ccccc1)c1ccccn1,-7.7*,-7.7,.,.,KCNQ2 block conf=i;KCNQ1 spec=i;CHO Tl ctr=i
NS(=O)(=O)OC(CCc1ccccc1)C(Cl)(Cl)Cl (stereo not given),i,1.9,.,.,
Clc1ccc(C[n+]2c(-c3ccccc3)cc(-c3ccccc3)cc2-c2ccccc2)cc1,-7.2*,-7.2,17%*,i,
CCCCCCCSc1cc(OC)c(CCNC)cc1OC,-7.4*,-7.4,20%*,i,KCNQ2 block conf=-31%*;KCNQ1 spec=i;CHO Tl ctr=i;KCNQ2 inh confirm=i
COc1ccc(CNCCc2ccccc2F)c(OC)c1C,i,0.26,.,.,
Cc1ccccc1NS(=O)(=O)c1ccc(OCC(=O)N2CCN(C)CC2)cc1,i,0.04,.,.,
Cc1cc(=O)oc2c(C)c(OCC(=O)N3CCC(C(=O)O)(c4ccccc4)CC3)ccc12,i,.,.,.,
CC(=O)NC1C(OC(=O)Cc2ccccc2)OC(COC(C)=O)C(OC(C)=O)C1OC(C)=O (stereo not given),i,0.37,.,.,
COc1ccc(CN2CCCC(C(=O)c3ccc(Cl)cc3)C2)c(O)c1 (stereo not given),i,.,68%*,i,
CCCCCSc1cc(O)c(C(CNC)C(C)C)cc1OC (stereo not given),i,0.41,.,.,
CC1CCC(C(C)C)C(OC(=O)Cn2c(COc3ccccc3)[n+](C)c3ccccc32)C1 (stereo not given),-10*,-10,18%*,i,KCNQ2 block conf=-55%*;KCNQ1 spec=-52%*;CHO Tl ctr=-50%*;KCNQ2 inh confirm=i
O=P(Oc1ccccc1)(Oc1ccccc1)C(O)c1ccccc1 (stereo not given),i,.,.,.,
CNCC(O)c1cc(OCc2ccccc2)c(OCc2ccccc2)cc1F (stereo not given),i,.,40%*,72%*,
CCC(=NCCCN1CCOCC1)c1c(O)n(-c2ccccc2C)c(=O)[nH]c1=O,i,.,.,.,

# Screens: PubChem, Johns Hopkins Ion Channel Center
